This is a sample that favours compounds with a hit; in the whole collection about 1.1% have one here.
GALK inh: qHTS Assay for Inhibitors of Human Galactokinase (GALK); P51570; Purified GALK, Kinase-Glo residual ATP luminescence; Potency, µM (titrated, usually from 57.5 µM), most hits filed as inhibitors; actives 0.007% (n = 270,000); AID 1868, 2009
Target sequence (P51570 whole entry, looked up): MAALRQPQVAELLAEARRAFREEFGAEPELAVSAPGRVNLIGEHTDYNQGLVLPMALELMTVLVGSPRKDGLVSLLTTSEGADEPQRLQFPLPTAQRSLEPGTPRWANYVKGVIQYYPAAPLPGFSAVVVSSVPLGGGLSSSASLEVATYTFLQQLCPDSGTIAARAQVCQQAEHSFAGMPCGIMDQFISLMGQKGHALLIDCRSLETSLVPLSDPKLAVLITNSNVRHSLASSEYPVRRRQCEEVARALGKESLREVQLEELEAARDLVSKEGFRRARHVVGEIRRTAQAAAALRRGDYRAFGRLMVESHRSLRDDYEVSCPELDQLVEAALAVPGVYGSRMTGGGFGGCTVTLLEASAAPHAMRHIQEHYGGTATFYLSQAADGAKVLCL
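5 nM enzyme, 35 uM ATP, 100 uM galactose, 20 mM HEPES pH8.0, 5 mM MgCl2; 1 h RT; residual ATP by Kinase-Glo Plus luminescence, qHTS format.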
PI4K2A block: qHTS for small molecular inhibitors of PI4K2A; Phosphatidylinositol 4-kinase type 2-alpha (Homo sapiens), Q9BTU6; purified PI4K2A, ADP-Glo luminescence, 1 h; hits give low values; activity change, negative = inhibition, % at 76.9 µM; actives 0.13% (n = 420,000); AID 1346378, 2018; in the data active = activity change below about -50%; inconclusive = mostly about -30% to -49%
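In this quantitative HTS, ADP production by PI4K2A was quantified luminescently after 1 h at ambient temperature; 100 microM adenosine served as plate-quality control.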
rTrxR1 inhibitor: qHTS Assay for Inhibitors of Mammalian Selenoprotein Thioredoxin Reductase 1 (TrxR1): qHTS; Thioredoxin reductase 1, cytoplasmic (Rattus norvegicus), O89049; recombinant rTrxR1, NADPH fluorescence consumption, selenite substrate; Potency, µM (series often up to 114 µM), hits mostly inhibitors; actives 1% (n = 390,000); AID 588453, 2011; also: nearly all actives have a fitted effect of over 65% in size
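Rat TrxR1 (90 nM in the dispensed reagent) was pre-reduced with 400 uM NADPH for 5 min at room temperature, then incubated with compound for 15 min. After 400 uM selenite was added, NADPH fluorescence (Ex 340/Em 450 nm) was followed for 8 min.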
TrxR1 substrate: qHTS Assay for Substrates of Mammalian Selenoprotein Thioredoxin Reductase 1 (TrxR1): qHTS. purified TrxR1 substrate turnover, NADPH consumption readout. actives 0.01% (n = 390,000). AID 588456, 2011. Potency, µM (highest dose often 114 µM); also: nearly all actives have a fitted effect of over 50% in size
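Rat TrxR1, dispensed at 90 nM, was prereduced with 400 uM NADPH (final) for 5 min at ~22 deg C, then incubated with compound 15 min before 400 uM selenite. A first-read NADPH fluorescence drop versus no-compound background flagged substrates.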
A number is an active result; 0 = inactive; ? = inconclusive; - = not tested or not shown; [ ] = dose if it differs, or a comment. Unless noted, calls follow the shape of the dose curve; as a rule, active = well fitted curve in the direction sought with a large enough effect; inconclusive = small, poorly fitted or top-dose-only effect, or another doubt; inactive = no such curve, though single readings can be large; an effect the other way counts as inactive or inconclusive.

SMILES | GALK inh | PI4K2A block | rTrxR1 inhibitor | TrxR1 substrate
COc1ccc(C(=O)OCC(=O)NC(=O)NC2CCCC2)cc1[N+](=O)[O-] | - | 0 | 0 | 0
Cc1cc(C)cc(OC(=O)CS(=O)c2ccc(C(F)(F)F)cc2[N+](=O)[O-])c1 (stereo not given) | 0 | 0 | ? | 0
CCN1C(C(=O)c2ccccc2)=C(OC(=O)COc2ccc(OC)cc2)c2ccccc2S1(=O)=O | - | 0 | 12.6µM | 0
Cn1cc([N+](=O)[O-])c(C(=O)NNC(=O)c2ccc([N+](=O)[O-])cc2Cl)n1 | 0 | 0 | 0 | 0
Oc1ccc2ccccc2c1CNc1ccc(Br)cn1 | 0 | 0 | 0 | 0
CN(C)c1ccc(C=c2c3ccccc3n3c2c2ccccc2[n+]3C)cc1 | - | 0 | 32µM | 0
Cc1cc(=O)[nH]c(SCC(=O)c2ccc(O)c(O)c2)n1 | 0 | 0 | 56µM | 0
CCC(NC(=O)OCc1ccccc1)C(=O)Oc1ccc2ccc(=O)oc2c1 (stereo not given) | 0 | 0 | 50.1µM | 0
CN(C)c1ccc(/C=C/c2ccnc3ccccc23)cc1O | - | - | 0 | 0
COc1ccccc1-c1cc(C(F)(F)F)nc(S(C)(=O)=O)n1 | 0 | 0 | 35µM | 0
O=C(O)Cc1cccc(-c2cc(CCCCCCc3ccc(O[C@H]4O[C@H](CO)[C@@H](O)[C@H](O)[C@@H]4O)c(-c4cccc(CC(=O)O)c4)c3)ccc2O[C@H]2O[C@H](CO)[C@@H](O)[C@H](O)[C@@H]2O)c1 | - | 0 | - | -
C=CCn1c(SCC(=O)NCCOC)nc2scc(-c3ccco3)c2c1=O | 0 | 0 | 44.7µM | 0
Cc1cc[n+](CC(=O)c2ccccc2)c2ccccc12 | 0 | 0 | 0 | 0
O=c1c(Cl)c(NCCCO)cnn1-c1nc2ccccc2[nH]1 | 0 | 0 | 3.5µM | 0
CC[C@@]1(c2ccccc2)C(=O)N(C(=O)OC)N1C(=O)OC | - | 0 | 1.3µM | 0
Nc1ccc(C(=O)OCC(=O)NC2CC2)cc1[N+](=O)[O-] | 0 | 0 | 0 | 0
CCN(CC)CCN(C(=O)CCOc1ccccc1)c1nc2c(F)cc(F)cc2s1 | 0 | 0 | 11.2µM | 0
Cc1ccc(C(=O)O)cc1NC(=S)NC(=O)c1ccc(-c2ccccc2)cc1 | 0 | 0 | 40µM | 0
O=C(c1ccc2c3n(nc2c1)-c1ccccc1CO3)N1CCOCC1 | 0 | -55 | 0 | 0
COC(=O)C1C=CC(OC2OC(COC(C)=O)C(OC(C)=O)C(OC(C)=O)C2OC(C)=O)n2c(=O)n(-c3ccccc3)c(=O)n21 (stereo not given) | - | 0 | 11µM | 0
O=C(N/N=C/c1ccc([N+](=O)[O-])s1)c1ccccc1Br | 0 | 0 | 20µM | 0
COC(=O)N1C(=O)[C@](Cc2ccccc2)(c2ccccc2)N1C(=O)OC | - | 0 | 4µM | 0
O=C1CCCCc2sc(Br)c([N+](=O)[O-])c2N1 | 0 | 0 | 10µM | 0
O=c1cc(O)n(C2CCCCCC2)c(=O)[nH]1 | 0 | -51.3 | 0 | 0
Oc1cccc(-c2nnc(-c3cccc(O)c3)nn2)c1 | - | -66 | 0[11.4 µM] | 0[11.4 µM]
SMILES | GALK inh | PI4K2A block | rTrxR1 inhibitor | TrxR1 substrate
CC(=O)OCC1OC(n2ccc3ccccc32)C(OC(C)=O)C(OC(C)=O)C1OC(C)=O (stereo not given) | 0 | 0 | 0 | 0
CC(C)C[C@H]1COc2cc(N3CCSCC3)ccc2S(=O)(=O)N1C | - | 0 | - | -
CN(C)c1ccc(/C=C2\C=Cc3ccccc32)cc1F | - | - | 0 | 0
COc1ccc2cc(/C=C3\SC(=S)NC3=O)c(N3CCOCC3)nc2c1 | 0 | 0 | 0 | 0
Cc1ccccc1NC(=O)CN1C(=O)N/C(=C\c2ccccc2OCc2ccc(C(=O)O)cc2)C1=O | 0 | -51 | 0 | 0
COc1ccc(C(C)=O)cc1COC(=O)CNC(=O)C1CCCCC1 | - | 0 | 0[2.29 µM] | 0[2.29 µM]
CS(=O)(=O)c1ccc(Sc2nc3ccccc3s2)c([N+](=O)[O-])c1 | 0 | 0 | 40µM | 0
Clc1ccc(-c2nnc(-c3ccco3)nc2N2CCCCC2)cc1 | 0 | 0 | 6.31µM | 0
COc1ccccc1-c1cc(C(F)(F)F)nc(S(=O)(=O)CCCC(=O)NC(C)C)n1 | 0 | 0 | 18µM | 0
Cc1onc(-c2ccc(Cl)cc2)c1-c1ccn(S(=O)(=O)c2cccc(Cl)c2)n1 | - | 0 | - | -
O=C(O)c1c(O)c(-c2ccccc2)nc2ccccc12 | - | 0 | - | -
Cc1ccc2c(NC(=S)NC(=O)c3ccccc3)cccc2n1 | 0 | 0 | 79µM | 0

Source: PubChem BioAssay
